Data on 72 molecules can be found in the supplement of paper PMC7556523.

Test [1] relates to Sporothrix brasiliensis CBS 133006. The test is described as follows: growth inhibition relative to untreated control; higher = more growth inhibition (more antifungal activity), active = 80 or more; extreme values may be limits of the assay. To be noted: 1 µM; 48 h. In outline:
(§1)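 The reported figure is percent growth inhibition relative to untreated cells, from quadruplicate runs. Yeast-form cells of the reference isolates at 1 x 10^5 CFU/ml were exposed to library compounds at a final 1 μM for 48 h at 35°C in 5% CO2, and growth was assessed by microscopy and spectrophotometric readings.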

The subject of test [2] is Sporothrix schenckii ATCC 32286. The test is described as above. The following applies: 1 µM; 48 h. The method, boiled down: as §1

A number with no mark means an inactive call.

Regarding `Cc1ccc(NC(=O)c2cc(S(=O)(=O)NC(C)(C)C)ccc2C)nc1`, the growth inhibition was 4.25% in test [1] and 0% in test [2].

With `OCCc1ccc(Nc2nccc(-c3nnc4ccccn34)n2)cc1`, the growth inhibition in test [1] is 28.2%; in test [2], 2.5%.

Turning to `COC(=O)Nc1nc2cc(C(=O)c3ccccc3)ccc2[nH]1`, the figures for the growth inhibition in test [1] and in test [2] were 3.75% and 16%, respectively.

With `CC1COC2(CCN(c3nc(=O)c4cc(C(F)(F)F)cc([N+](=O)[O-])c4s3)CC2)O1` (centres undefined), the growth inhibition is 15% in test [1] and 1.5% in test [2].

Take `CC(C)/N=c1\cc2n(-c3ccc(Cl)cc3)c3ccccc3nc-2cc1Nc1ccc(Cl)cc1`: the growth inhibition in test [1] is 7.25%; in test [2], 12.2%.

On to `CC(Oc1cccc(Cl)c1)C(=O)Nc1ccc2oc(-c3ccncc3)nc2c1` (centres undefined), for which the growth inhibition is 20% in test [1] and 4.25% in test [2].

On to `CC(C)(C)OC(=O)N1CCN(c2cc(-c3ccc(Oc4ccccc4)cc3)n[nH]2)CC1`, for which the growth inhibition was 10.5% in test [1] and 0% in test [2].

For the molecule `O=C(Nc1ccc(N2CCNCC2)cc1)c1ccn2ncc(-c3cccc(Cl)c3)c2n1`, the growth inhibition is 12% in test [1] and 14.5% in test [2].

For the molecule `Nc1ccc2ncnc(Nc3ccc(OCc4cccc(F)c4)c(Cl)c3)c2c1`, the growth inhibition in test [1] is 12.8%; in test [2], 8.25%.

Consider `NCCC(O)C(=O)N[C@@H]1C[C@H](N)[C@@H](OC2O[C@H](CN)[C@@H](O)[C@H](O)[C@H]2O)[C@H](O)C1OC1O[C@H](CO)[C@@H](O)[C@H](N)[C@H]1O` (some centres undefined), for which the growth inhibition in test [1] was 9.25%; in test [2] it was 1%.

With `CCC(Sc1nc2ccccc2o1)C(=O)Nc1nccs1` (centres undefined), the growth inhibition was 5.75% in test [1] and 15.5% in test [2].

In the case of `O=C1N(Cc2cc3ccccc3s2)CC2CN(Cc3ccccc3)CCN12` (centres undefined), the growth inhibition is 22% in test [1] and 4.5% in test [2].

Consider `O=C(Nc1cccc(-c2ccc(NCCCN3CCCC3)nc2)c1)c1ccccc1`, for which the growth inhibition in test [1] is 14.8%; in test [2] it was 6%.

For `CC(C(=O)N1CCCC1)N1CCN(S(=O)(=O)c2ccc(C(C)(C)C)cc2)CC1` (centres undefined), the figures for the growth inhibition in test [1] and in test [2] were 37.5% and 7%, respectively.

On to `O=C(NC1CCN(c2ccnc3ccccc23)C1)c1cccc(C(F)(F)F)c1` (centres undefined), for which the growth inhibition in test [1] was 0%; in test [2] it was 1.5%.

As to `Cc1cc(O)nc(-n2nc(C)cc2C)n1`, the values for the growth inhibition in test [1] and in test [2] were 4.75% and 11.8%, respectively.

Consider `Clc1ccc(CN2CCN(C3=NCCN3)CC2)cc1Cl`, for which the growth inhibition in test [1] is 18.8%; in test [2], 17%.

Take `N#CCN(CCCCN1CCN(c2ccc(F)cc2)CC1)C(=O)OCc1ccccc1`: the growth inhibition in test [1] was 11.2%; in test [2], 2.5%.

In the case of `Cc1cccc(NC(=O)c2cc(S(=O)(=O)N(C)c3ccc(F)cc3)ccc2Cl)n1`, the figures for the growth inhibition in test [1] and in test [2] were 4.25% and 8.25%, respectively.

Consider `CN(C)c1cc(NC(=O)Nc2ccccc2)c2ccccc2n1`, for which the growth inhibition in test [1] is 0%; in test [2], 0.75%.

As to `CCOc1ccccc1C(=O)Nc1cccc(-c2nc3ncccn3c2C)c1`, the growth inhibition is 6.75% in test [1] and 12.2% in test [2].

In the case of `O=C1COCc2ccc(Br)cc2N1Cc1ccc(C(F)(F)F)cc1`, the growth inhibition in test [1] is 0%; in test [2], 2.75%.

In the case of `O=C(COc1cccc(F)c1)Nc1nc(-c2ccccn2)cs1`, the growth inhibition is 22.5% in test [1] and 8.75% in test [2].

`COc1cccc(CC(=O)N2CCC(n3c(C)nc4ccc(F)cc43)CC2)c1`: the values for the growth inhibition in test [1] and in test [2] were 7.5% and 6.25%, respectively.

As for `Brc1c(-c2ccc3c(c2)OCO3)nc2ncccn12`, the growth inhibition in test [1] was 19.5%; in test [2] it was 27.8%.

As for `CCC(C)NC(=O)c1ccc(NC(=O)C2(c3ccccc3)CCCC2)cc1` (centres undefined), the growth inhibition in test [1] is 5.5%; in test [2], 4.25%.

`O=C(NCCc1ccn(-c2ccccc2)n1)C1CCCCC1`: the growth inhibition in test [1] was 11.5%; in test [2], 6.25%.

As to `COc1ccc(N(CCc2cccc(C)n2)C(=O)C2CCCCC2)cc1`, the growth inhibition in test [1] was 5.75%; in test [2], 0%.

With `Nc1ccc(C(=O)Nc2ccc(-c3nc4ccccc4o3)cc2)cc1`, the results for the growth inhibition in test [1] and in test [2] were 5.5% and 0%, respectively.

`NCCN(C(=O)c1ccc(Cl)cc1Cl)c1ccc(OCc2ccc(Cl)cc2)cc1`: the figures for the growth inhibition in test [1] and in test [2] were 9.75% and 7%, respectively.

Turning to `CCc1ccc([C@@H]2C[C@H](C(F)(F)F)n3ncc(C(=O)NCc4ccc(OC)cc4)c3N2)cc1`, the growth inhibition in test [1] was 15.5%; in test [2], 12.2%.

For `O=C(NC1CC1)c1ccc(N2CCOc3ccc(Cl)cc32)s1`, the growth inhibition in test [1] was 7%; in test [2], 11.8%.

For `CCNC(=O)C(C)Nc1nc(-c2cccnc2)nc2sc(C)c(C)c12` (centres undefined), the results for the growth inhibition in test [1] and in test [2] were 2.25% and 16%, respectively.

`CCC(Sc1nc2ccccc2o1)C(=O)Nc1nnc(C)s1` (centres undefined): the figures for the growth inhibition in test [1] and in test [2] were 16% and 3.25%, respectively.

As to `CC(C)c1ncc(-c2ccncc2)c([C@H]2CC[C@H](CNC(=O)c3cccnc3)CC2)n1`, the growth inhibition in test [1] was 4.5%; in test [2], 8.25%.

As for `O=C(NCc1cc(Cl)cc(Cl)c1)c1c(C(F)(F)F)nc2ccccn12`, the growth inhibition was 21.5% in test [1] and 11.2% in test [2].

With `CC[C@@H](CO)NCCN[C@@H](CC)CO`, the values for the growth inhibition in test [1] and in test [2] were 6.75% and 12.2%, respectively.

As for `Nc1nc(N)c2c3c(sc2n1)CN(Cc1ccccc1)CC3`, the growth inhibition is 21.5% in test [1] and 11% in test [2].

As for `Cc1ccc(-c2cc(C(=O)Nc3cccnc3)c3cc(Br)ccc3n2)cc1`, the growth inhibition is 25.2% in test [1] and 0% in test [2].

For `CO[C@H]1/C=C\O[C@@]2(C)Oc3c(C)c(O)c4c(O)c(/c(=C/NN5CCN(C)CC5)c(O)c4c3C2=O)=N\C(=O)/C(C)=C\C=C/[C@H](C)[C@H](O)[C@@H](C)[C@@H](O)[C@@H](C)[C@H](OC(C)=O)[C@@H]1C`, the growth inhibition in test [1] was 3%; in test [2] it was 11.2%.

Turning to `COc1ccc(CCN2CCC(NCc3cccc(N(C)C)c3)CC2)cc1`, the values for the growth inhibition in test [1] and in test [2] were 29% and 9.75%, respectively.

On to `Cc1cnc(N2CCN[C@@H](Cc3ccccc3)C2)nc1Oc1ccc(-n2ccnc2)cc1`, for which the growth inhibition in test [1] is 2.75%; in test [2], 6.5%.

`CC(=O)N(CCN(C(=O)c1ccc(F)cc1)c1ccccc1)c1ccccc1`: the growth inhibition in test [1] is 13%; in test [2], 0%.

Consider `COc1ccc(CN2CCOc3ccc(C(C)(O)CN(C)C)cc3C2)cc1C` (centres undefined), for which the growth inhibition in test [1] was 1.25%; in test [2] it was 16%.

On to `Clc1ccc(CCNc2cc(-c3ccccc3)nc3ncnn23)cc1`, for which the growth inhibition in test [1] is 9.75%; in test [2], 18.2%.

Consider `CNC(=O)c1nn(C)c2c1C(C)(C)Cc1cnc(Nc3ccc(N4CCN(C)CC4)cc3)nc1-2`, for which the results for the growth inhibition in test [1] and in test [2] were 37.5% and 1.25%, respectively.

As for `CC(=O)N1CCN(c2ccc(Oc3ccc(Cl)cc3O)cc2)CC1`, the growth inhibition was 3.5% in test [1] and 0.75% in test [2].

On to `CC(C)(C(=O)Nc1ccc(F)cc1)n1cc(-c2ccccc2F)cn1`, for which the values for the growth inhibition in test [1] and in test [2] were 0% and 11%, respectively.

For `CC(C)C(Oc1cccc2ccccc12)C(=O)O` (centres undefined), the results for the growth inhibition in test [1] and in test [2] were 23.2% and 4.25%, respectively.

On to `CC(C)(C)c1cc(C(=O)N2CCN(c3nccnc3C#N)CC2)n(Cc2ccccc2)n1`, for which the growth inhibition was 25.8% in test [1] and 15.8% in test [2].

Take `N#Cc1nc(-c2ccccc2F)oc1NCCc1ccccc1`: the growth inhibition in test [1] is 3.75%; in test [2], 0%.

Consider `c1csc(-c2cnc3sc(NCC4CCOCC4)nn23)c1`, for which the growth inhibition is 19.8% in test [1] and 8.75% in test [2].

As to `COc1ccc(C2=NCCN2)cc1-c1cn(-c2cccc(C3=NCCN3)c2)nn1`, the growth inhibition in test [1] is 12.8%; in test [2], 3%.

In the case of `C[C@H]1COc2c(N3CCN(C)CC3)c(F)cc3c(=O)c(C(=O)O)cn1c23`, the growth inhibition in test [1] and in test [2] was 0% in each case.

For `COc1ccc(C(=N)N)cc1-c1cn(-c2ccc(C(=N)N)cc2)nn1`, the growth inhibition was 51.8% in test [1] and 0% in test [2].

Regarding `O=C(CCC1CCCCC1)Nc1cccc(-c2nnc(-c3ccco3)o2)c1`, the growth inhibition in test [1] and in test [2] was 2.5% in each case.

Consider `Cc1cc(C)n(-c2ccc(NC(=O)C3CCN(Cc4cnc(C)s4)CC3)cc2)n1`, for which the growth inhibition was 5.5% in test [1] and 1.25% in test [2].

Regarding `COc1ccc(OC(C)C(=O)Nc2ccc(Cl)cc2C)cc1` (centres undefined), the values for the growth inhibition in test [1] and in test [2] were 10.5% and 11.2%, respectively.

Consider `CC(=O)NCC1CN(c2ccc(-c3ccc(CO)cc3)c(F)c2)C(=O)O1` (centres undefined), for which the values for the growth inhibition in test [1] and in test [2] were 4% and 13.2%, respectively.

Consider `Cc1cc2nc(NC(=O)C(C)(C)C)nc(Cl)c2n1Cc1ccc(Cl)cc1`, for which the growth inhibition in test [1] is 14.8%; in test [2], 2.5%.

In the case of `COc1ccc(Nc2ccccc2NC(=O)c2ccc(O)nc2)cc1`, the growth inhibition is 14.2% in test [1] and 4.25% in test [2].

For the molecule `Cc1ccc2[nH]c3c(NCCN(C)C)ncnc3c2c1`, the growth inhibition is 2% in test [1] and 0% in test [2].

On to `COc1cccc(NC(=O)c2c(NC(=O)c3cccnc3)sc3c2CCC3)c1`, for which the values for the growth inhibition in test [1] and in test [2] were 15.8% and 13.8%, respectively.

On to `COc1ccccc1C(C)NCC(=O)Nc1cc(C(F)(F)F)ccc1Cl` (centres undefined), for which the growth inhibition in test [1] is 9.75%; in test [2] it was 0%.

`Cc1ccccc1CN1CCC(O)(c2ccc(Cl)c(C(F)(F)F)c2)CC1`: the growth inhibition in test [1] and in test [2] was 0% each time.

Turning to `COC(=O)c1c(NC(=O)c2c(F)c(F)c(F)c(F)c2F)sc2c1CCCCC2`, the growth inhibition was 13.8% in test [1] and 0.75% in test [2].

Take `COc1ccc(Cl)cc1NC(=O)CN(C)C(=O)c1cnn(-c2ccccc2)n1`: the growth inhibition in test [1] is 14.5%; in test [2] it was 15.2%.

For the molecule `COc1ccc(S(=O)(=O)Nc2ccc(CN3CCN(C(=O)c4cccc(C#N)c4)CC3)cc2)cc1`, the growth inhibition in test [1] was 4.25%; in test [2], 7.75%.

On to `CC(C)(C)n1nc(-c2ccccc2)c2c(N)ncnc21`, for which the growth inhibition is 0% in test [1] and 9% in test [2].

For the molecule `COc1cc(Br)cc2cc(C(=O)Nc3cccc(C(F)(F)F)c3)c(=O)oc12`, the values for the growth inhibition in test [1] and in test [2] were 11.5% and 6.75%, respectively.

For `Cc1ccccc1C(=O)N1N=C(Nc2ccccc2)SC1(C)C`, the growth inhibition was 10.5% in test [1] and 16% in test [2].

As to `CN1CCN(c2cc(-c3ccc(F)cc3)nc(-c3ccncc3)n2)CC1`, the growth inhibition in test [1] was 7%; in test [2], 12.2%.
